Sampled rows, rich in hits. Any-hit rate of the full collection: about 3%.
Tau ThT inhib – qHTS for Inhibitors of Tau Fibril Formation, Thioflavin T Binding; Microtubule-associated protein tau (Homo sapiens), P10636; recombinant tau K18 P301L, heparin-induced fibrillization, ThT fluorescence; Potency, µM (top dose mostly 57.4 µM), for inactives: top-dose activity, negative = inhibition, hits mostly inhibitors; hit rate 2.1% among 270,000; AID 1460, 2008; note: nearly all actives have a fitted effect of over 55% in size
Target sequence (P10636 561-689 P618L limits assumed): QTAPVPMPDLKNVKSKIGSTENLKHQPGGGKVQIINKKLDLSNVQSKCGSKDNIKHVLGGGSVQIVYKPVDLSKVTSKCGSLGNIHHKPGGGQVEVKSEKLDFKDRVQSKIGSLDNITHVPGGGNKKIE
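Tau K18 P301L fragment (15 uM unlabeled plus 0.24 uM Alexa 594-labeled) in 100 mM sodium acetate pH 7 with compound, fibrillization induced by 20 uM heparin for 6 hr at 37 C. Thioflavin T (30 uM) added, fluorescence read after 1 hr (ex 450, em 510 nm).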
Tau fluor counter – Counterscreen qHTS for Inhibitors of Tau Fibril Formation, Fluorescence Polarization; tau K18 P301L Alexa594 fluorescence, heparin fibrillization; hit rate 0.93% among 280,000; Potency, µM (titrated, usually from 57.7 µM), without a hit: at the highest dose activity change, negative = decrease; note: nearly all actives have a fitted effect of over 55% in size
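Human tau K18 P301L (15 uM unlabeled, 0.24 uM Alexa 594-labeled) in 100 mM sodium acetate pH 7 with 20 uM heparin, 6 hr at 37 C. ThT 30 uM added, 1 hr ambient; Alexa 594 FP and total fluorescence read at 555/632 nm.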
Tau FP inhib – qHTS for Inhibitors of Tau Fibril Formation, Fluorescence Polarization | Microtubule-associated protein tau (Homo sapiens), P10636 | K18 P301L tau heparin fibrillization, Alexa594 FP, 6 h | Potency, µM (highest dose often 57.7 µM), for the others: at the highest dose activity, negative = inhibition, actives largely listed as inhibitors | hit rate 0.39% among 280,000; note: nearly all actives have a fitted effect of over 55% in size
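FP of Alexa 594-tau after heparin (20 uM) induction. Substrate: human K18 P301L, 15 uM unlabeled, 0.24 uM labeled. Buffer 100 mM sodium acetate pH 7. 6 hr, 37 C.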
TexasRed fluor – Total Fluorescence Counterscreen for Inhibitors of the Interaction of Thyroid Hormone Receptor and Steroid Receptor Coregulator 2. Potency, µM (highest dose often 106 µM), for inactives: top-dose fluorescence change, negative = quenching. hit rate 0.29% among 280,000. TRb/SRC2 Texas Red total fluorescence interference; active = well fitted curve in either direction with a large enough effect; inconclusive = small, poorly fitted or top-dose-only effect
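Flags fluorescent or light-absorbing compounds by total fluorescence, S + 2P, at 555 nm excitation and 632 nm emission. Mixture: 20 nM Texas Red SRC2 peptide, 0.6 uM human TRb LBD, 1 uM T3, 5% DMSO; compound exposure 5 h at ambient temperature.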
TRb SRC2 PPI – qHTS for Inhibitors of the Interaction of Thyroid Hormone Receptor and Steroid Receptor Coregulator 2 | Potency, µM (highest dose often 106 µM), without a hit: top-dose activity change, negative = inhibition, actives largely listed as inhibitors | hit rate 0.065% among 280,000 | AID 1469, 2008 | TRbeta-SRC2 peptide binding, fluorescence polarization; receptor liganded with 1 µM T3;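 note: plate controls were bound peptide for no effect and peptide without receptor for full effect; nearly all actives have a fitted effect of over 50% in size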
Target sequence (P10828 whole entry, looked up): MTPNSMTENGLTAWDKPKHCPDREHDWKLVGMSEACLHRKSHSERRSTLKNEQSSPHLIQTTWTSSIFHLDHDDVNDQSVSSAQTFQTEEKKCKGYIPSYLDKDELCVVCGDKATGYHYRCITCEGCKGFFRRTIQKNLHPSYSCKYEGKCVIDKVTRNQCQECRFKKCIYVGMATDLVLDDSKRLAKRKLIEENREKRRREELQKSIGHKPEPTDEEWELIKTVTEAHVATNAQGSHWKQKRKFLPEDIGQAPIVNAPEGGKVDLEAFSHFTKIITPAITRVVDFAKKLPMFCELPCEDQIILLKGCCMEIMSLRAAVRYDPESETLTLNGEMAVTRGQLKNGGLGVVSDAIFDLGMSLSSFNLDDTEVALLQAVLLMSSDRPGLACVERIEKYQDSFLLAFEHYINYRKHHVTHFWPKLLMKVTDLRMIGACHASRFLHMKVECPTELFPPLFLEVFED
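Quantitative HTS by FP: 0.6 uM TRb LBD, 20 nM labeled SRC2 20-mer, 1 uM T3, 5% DMSO; 5 hr ambient incubation; % activity per concentration and potencies from concentration series.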
* = called active by the depositor; u = inconclusive; x = no result shown; [ ] = remark or other dose. Unless noted, calls come from the whole dose curve; as a rule, active = well fitted curve in the direction sought with a large enough effect; inconclusive = small, poorly fitted or top-dose-only effect, or another doubt; inactive = no such curve, though single readings can be large; an effect the other way counts as inactive or inconclusive. Unless noted, % is set by controls: 0 for no effect and ±100 for the full control effect; potency is the fitted concentration of half-maximal effect.

SMILES | Tau ThT inhib | Tau fluor counter | Tau FP inhib | TexasRed fluor | TRb SRC2 PPI
COc1cc(OC)c(C2CC(=O)N3CN(C)CSC3=C2C#N)cc1OC (stereo unspecified) | u | -17% | u | 4% | 0%
CN1C(=O)CSc2ccc(NC(=O)Nc3ccccn3)cc21 | u | u | 13% | -3% | -6%
Cc1ccc([N+](=O)[O-])cc1N | -6% | 2% | 1% | -2%[201 µM] | 0%[201 µM]
O=C(N=Nc1c(O)[nH]c2ccc(Br)cc12)c1ccccc1-n1cccc1 | u | 14µM*[quencher] | u | -8% | -3%
O=[N+]([O-])c1ccccc1N/N=C/c1cccc(O)c1O | u | -16% | 6% | -5% | -2%
CCCCCC/C=C/c1ccc(OC)c(C2C3C=CCC(C)C3C(=O)N2Cc2ccccc2)c1 (stereo unspecified) | x | x | x | -1% | 0%
COc1ccc(C(=O)NCc2ccc3c(c2)CCN3C(C)=O)cc1OC | 1% | 6% | 5% | -15% | -1%
CCc1ccccc1NC(=O)c1cnc2sc(N3CCCC3)nn2c1=O | -10% | -13% | -8% | 35µM*[quencher] | -16%
Cc1[nH]c2ccccc2c1/C=N/Nc1nncn1N | 14µM* | u | -5% | -6% | 3%
O=C1C2=C(Nc3ccccc3SC2c2ccccc2C(F)(F)F)c2ccccc21 (stereo unspecified) | u | u | 13µM* | 3% | 2%
COc1ccccc1NS(=O)(=O)c1cccc(NC(=O)Nc2ccc(Cl)cc2)c1 | 7% | u | 28µM* | 0% | 11%
CC(C)OCCCNC(=O)c1ccc(-n2c(-c3ccccc3)cc3c2CCCC3)cc1 | -9% | u | 14µM* | -1% | -7%
O=C(NCCSc1c[nH]c2ccccc12)c1ccc(Cl)cc1 | u | 20µM*[quencher] | -3% | -2% | -4%
CC(C)C(C)C | x | x | x | -3% | 9%
O=C(/C=C/c1ccco1)NC(=S)Nc1ccc(Cl)cn1 | 22µM* | u | -3% | u | 18%
Cc1cc(O)c(C=Nc2cccc(Cl)c2)c(=O)o1 | u | -5% | 9% | 45µM*[fluorescent] | u
Cc1cc2ccc(=O)oc2cc1OC[C@@H](O)C(C)(C)O | -2% | 4% | 4% | -2% | -7%
CC(=O)c1c(C)[nH]c(C(=O)Nc2cccc(S(=O)(=O)N(C)c3ccccc3)c2)c1C | -17% | 14µM*[quencher] | 28µM* | -4% | -4%
Nc1nn(-c2ccccc2)c(N)c1N=Nc1ccccc1F | 4.5µM* | u | 5% | -2% | -2%
O=C(CS(=O)(=O)c1cccc2nsnc12)NCc1ccc(Cl)cc1 | 1% | -1% | 1% | 1.8µM*[quencher] | -18%
COc1ccc(O)c(C(=O)c2cc(SCC(=O)O)c3nc4sc5c(c4c(=O)n3c2)CCCC5)c1 | 18µM* | -25% | -7% | -9% | 7%
O=C(Cn1ncc2c3ccccc3n(Cc3cccc(Cl)c3)c2c1=O)NCCCN1CCCCC1 | -17% | -13% | -1% | -1% | -4%
Cc1[nH]n(-c2ccccc2)c(=O)c1N=Nc1ccccc1O | u | u | u | 0% | -2%
CCOC(=O)c1cccc(NC(=O)COc2ccc([N+](=O)[O-])cc2)c1 | u | u | -5% | -1% | 5%
COc1cccc(OCCNc2cc(N3CCOCC3)ccc2[N+](=O)[O-])c1 | 11µM* | u | 4% | -1% | 4%
SMILES | Tau ThT inhib | Tau fluor counter | Tau FP inhib | TexasRed fluor | TRb SRC2 PPI
CCN(CC)c1ccc(NC(=O)C2CCCN(S(=O)(=O)c3ccc4c(c3)oc(=O)n4C)C2)c(C)c1 (stereo unspecified) | -14% | u | 7% | -3% | 1%
CC(=O)Nc1sc(N/N=C\c2ccccc2)nc1-c1cccs1 | 10µM* | u | -6% | 1% | -3%
CN(C)c1ccc(N/C=C/C(=O)c2ccco2)cc1 | 2µM* | u | u | 0% | -14%
Cn1c(NCc2ccccc2O)nc2ccccc21 | 2% | 5% | 14% | 3% | -1%
COc1ccc2c(c1)OC/C(=C\c1ccc(OC)c(O)c1)C2=O | 4.5µM* | u | -5% | -5% | -1%
Cc1[nH]c2ccccc2c1/C=N/Nc1nc(Nc2ccccc2)nc(N2CCOCC2)n1 | u | 22µM*[quencher] | u | -11% | -9%
CC[C@@H](C)CN1C(=O)N[C@@H](c2ccccc2)C(C(=O)OC)=C1C | 1%[11.5 µM] | -5%[11.6 µM] | 0%[11.6 µM] | -1%[11.2 µM] | -1%[11.2 µM]
Oc1cc(-n2cccn2)c(O)cc1-n1cccn1 | 16µM* | 16µM*[quencher] | u | -5% | -9%
CC(C)N(C(=O)Cn1cc(SCC(=O)Nc2ccccc2C(F)(F)F)c2ccccc21)C(C)C | 4% | 5% | -10% | -2% | -1%
CN(C)S(=O)(=O)c1ccc(Cl)c(C(=O)Nc2nc3ccccc3[nH]2)c1 | -1% | -3% | -2% | -2% | -1%
Cc1ccc(Cl)cc1-n1c(=O)cc(N2CCN(c3ccccc3)CC2)[nH]c1=O | -10% | -13% | -11% | -3% | 5%
Cc1cc(NS(=O)(=O)c2ccc3nc(-c4ccccc4)[nH]c3c2)ccc1Br | u | u | 7.9µM* | -1% | 6%
CO[C@H]1COC(=O)C/C=C\[C@@H](C)COC(=O)[C@H]2CCCN2C(=O)C/C=C\[C@H]1C | -11%[11.5 µM] | -6%[11.6 µM] | 0%[11.6 µM] | 3%[11.2 µM] | 2%[11.2 µM]
O=C1c2ccccc2-c2cccc(C(=O)N3CCCCC3)c21 | -7% | -10% | -5% | -1% | 3%
Oc1ccc(-c2csc(-c3ccccc3)n2)cc1O | 10µM* | 16µM*[quencher] | -2% | -6% | 4%
NC(Cc1ccc(O)c(O)c1)C(=O)O (stereo unspecified) | 11µM* | 18µM*[quencher] | 25µM* | -18% | 1%
Fc1ccc(-c2cc(-c3ccc(F)cc3)c3c(n2)-c2cc(F)ccc2OC3)cc1 | -1% | -6% | -9% | 18µM*[quencher] | -3%
COc1ccc(NS(=O)(=O)c2ccc(OC)c(OC)c2)cc1OC | -3% | 0% | -3% | 0% | -6%
COc1ccc(/C=C/C(=O)Nc2sc(C)c(C)c2C(=O)O)cc1 | 2.2µM* | u | -1% | -8% | -2%
COc1cc2c(cc1OC)C(c1ccccc1)=NCC2 | 0% | -1% | 3% | -1% | 3%

High-throughput results as filed in PubChem.
